From PubChem BioAssay AID1159580 (chemical genetic matrix, 2015)
Where “and” joins values, the source holds several entries; their conditions need not be identical. Equal entries are not always repeated. Out of some 5,500 compounds screened, about 2,000 (36%) were called active. About 18% were inconclusive and are not listed. Rule as the data show it: active = normalized growth mostly below about 0.91 (no sharp cut-off); inconclusive = no clear call, values can overlap the other calls; inactive = mostly above about 0.92. This is one part of the list.

Experiment: chemical genetic growth profiling, strain panel (AID 1159580);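 also: tested at 20 µM; growth read once vehicle control cultures reached saturation at 30 °C; 1 = growth at the plate median or of vehicle wells; lower values mean less growth of the strain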
Conditions: S. cerevisiae deletion strains, growth OD

Measured: normalized growth

CCN1C[C@@]2(COC)C3[C@@H](OC)[C@H]4[C@@H]1[C@]3(C(OC)C[C@H]2O)C1C[C@@]2(O)[C@H](OC(=O)c3ccccc3)C1[C@]4(OC(C)=O)[C@@H](O)[C@@H]2OC (stereo partly drawn)
inactive: locus YAL021C, strain ccr4, stronger effect = lower value 1.03 | locus YAL026C, strain drs2, stronger effect = lower value 1.02 | locus YAL030W, strain snc1, stronger effect = lower value 1 | locus YBL061C, strain skt5, stronger effect = lower value 1 | locus YBR009C, strain hhf1, stronger effect = lower value 1.06 | locus YBR021W, strain FUR4, stronger effect = lower value 0.985 | locus YBR023C, strain chs3, stronger effect = lower value 1.01 | locus YBR171W, strain sec66, stronger effect = lower value 1.01 | locus YBR229C, strain ROT2, stronger effect = lower value 1.02 | locus YBR231C, strain swc5, stronger effect = lower value 0.995 | locus YBR279W, strain paf1, stronger effect = lower value 1.02 | locus YCL011C, strain gbp2, stronger effect = lower value 1.02 | locus YCL016C, strain dcc1, stronger effect = lower value 0.999 | locus YCL029C, strain bik1, stronger effect = lower value 1.03 | locus YCL061C, strain MRC1, stronger effect = lower value 1 | locus YCL069W, strain vba3, stronger effect = lower value 1 | locus YCR088W, strain abp1, stronger effect = lower value 1 | locus YDL005C, strain med2, stronger effect = lower value 1.01 | locus YDL035C, strain GPR1, stronger effect = lower value 1.03 | locus YDL040C, strain nat1, stronger effect = lower value 1 | locus YDL074C, strain BRE1, stronger effect = lower value 1.03 | locus YDL101C, strain DUN1, stronger effect = lower value 1.02 | locus YDL185W, strain tfp1, stronger effect = lower value 1.04 | locus YDL192W, strain arf1, stronger effect = lower value 1.03 | locus YDR001C, strain nth1, stronger effect = lower value 1.01 | locus YDR069C, strain doa4, stronger effect = lower value 0.985 | locus YDR101C, strain arx1, stronger effect = lower value 1.03 | locus YDR137W, strain rgp1, stronger effect = lower value 1.02 | locus YDR150W, strain NUM1, stronger effect = lower value 1.02 | locus YDR159W, strain sac3, stronger effect = lower value 0.978 | locus YDR162C, strain NBP2, stronger effect = lower value 1.05 | locus YDR195W, strain ref2 0.97 | locus YDR297W, strain sur2, stronger effect = lower value 1.04 | locus YDR318W, strain mcm21, stronger effect = lower value 1.03 | locus YDR334W, strain swr1, stronger effect = lower value 1.02 | locus YDR335W, strain msn5, stronger effect = lower value 1.01 | locus YDR388W, stronger effect = lower value 1.03 | locus YDR392W, strain spt3, stronger effect = lower value 0.907 | locus YDR502C, strain sam2, stronger effect = lower value 1.03 | locus YEL003W, strain gim4, stronger effect = lower value 1.02 | locus YEL037C, strain rad23, stronger effect = lower value 1.01 | locus YEL061C, strain CIN8 (second series), stronger effect = lower value 1.01 | locus YEL061C, strain CIN8, stronger effect = lower value 1.02 | locus YER015W, strain faa2, stronger effect = lower value 1.01 | locus YER016W, strain bim1, stronger effect = lower value 1 | locus YER110C, stronger effect = lower value 1.04 | locus YER111C, strain swi4, stronger effect = lower value 1.01 | locus YER155C, strain BEM2 (second series), stronger effect = lower value 0.973 | locus YER155C, strain BEM2, stronger effect = lower value 1 | locus YER167W, strain BCK2, stronger effect = lower value 1.03 | locus YFR010W, strain ubp6, stronger effect = lower value 1.01 | locus YGL078C, strain dbp3, stronger effect = lower value 1.03 | locus YGL086W, strain mad1, stronger effect = lower value 1.02 | locus YGL167C, strain pmr1, stronger effect = lower value 0.998 | locus YGL173C, strain kem1, stronger effect = lower value 1.02 | locus YGL227W, strain vid30, stronger effect = lower value 1.01 | locus YGL240W, strain doc1, stronger effect = lower value 0.987 | locus YGL248W, strain PDE1, stronger effect = lower value 1.02 | locus YGL253W, strain hxk2, stronger effect = lower value 1.01 | locus YGR135W, strain pre9, stronger effect = lower value 1.03 | locus YGR252W, strain gcn5, stronger effect = lower value 1.01 | locus YHR013C, strain ard1, stronger effect = lower value 0.995 | locus YHR027C, strain rpn1, stronger effect = lower value 1.01 | locus YHR030C, strain SLT2, stronger effect = lower value 1.02 and 0.957 | locus YHR079C, strain IRE1 (second series), stronger effect = lower value 1.03 | locus YHR079C, strain IRE1, stronger effect = lower value 0.967 | locus YHR094C, strain hxt1, stronger effect = lower value 1.03 | locus YHR129C, strain ARP1, stronger effect = lower value 1.02 | locus YHR142W, strain chs7, stronger effect = lower value 1.03 | locus YHR200W, strain rpn10, stronger effect = lower value 1.04 | locus YIL066C, strain RNR3, stronger effect = lower value 1.04 | locus YIL073C, strain SPO22, stronger effect = lower value 1.13 | locus YIL125W, strain kgd1, stronger effect = lower value 1.03 | locus YIR030C, strain dcg1, stronger effect = lower value 1.03 | locus YJL092W, strain hpr5, stronger effect = lower value 1 | locus YJL095W, strain BCK1 (second series), stronger effect = lower value 1.02 | locus YJL095W, strain BCK1, stronger effect = lower value 1.04 and 1 | locus YJL115W, strain asf1, stronger effect = lower value 1.01 | locus YJL129C, strain trk1, stronger effect = lower value 1.01 | locus YJL134W, strain LCB3, stronger effect = lower value 1.01 | locus YJL154C, strain vps35, stronger effect = lower value 1 | locus YJL164C, strain tpk1, stronger effect = lower value 1.02 | locus YJL166W, strain qcr8, stronger effect = lower value 0.989 | locus YJL168C, strain set2, stronger effect = lower value 1.03 | locus YJL187C, strain SWE1 (second series), stronger effect = lower value 1.04 | locus YJL187C, strain SWE1, stronger effect = lower value 1.03 | locus YJR043C, strain POL32, stronger effect = lower value 1.03 | locus YJR066W, strain TOR1, stronger effect = lower value 0.975 | locus YKL009W, strain mrt4, stronger effect = lower value 1.05 | locus YKL068W, stronger effect = lower value 1.05 | locus YKL085W, strain MDH1 (second series), stronger effect = lower value 1.03 | locus YKL085W, strain MDH1, stronger effect = lower value 1.03 | locus YKL160W, strain elf1, stronger effect = lower value 0.963 | locus YKR001C, strain vps1, stronger effect = lower value 1.01 | locus YKR026C, strain gcn3, stronger effect = lower value 1.01 | locus YKR091W, strain srl3, stronger effect = lower value 1.01 | locus YLL001W, strain dnm1, stronger effect = lower value 0.992 | locus YLL026W, stronger effect = lower value 1 | locus YLL041C, strain sdh2, stronger effect = lower value 1.01 | locus YLR027C, strain aat2, stronger effect = lower value 1 | locus YLR039C, strain RIC1, stronger effect = lower value 1.09 | locus YLR058C, strain SHM2, stronger effect = lower value 1.03 | locus YLR102C, strain apc9, stronger effect = lower value 1.03 | locus YLR113W, strain HOG1, stronger effect = lower value 0.94 | locus YLR221C, strain rsa3, stronger effect = lower value 0.999 | locus YLR258W, strain gsy2, stronger effect = lower value 1.01 | locus YLR262C, strain YPT6 (second series), stronger effect = lower value 0.994 | locus YLR262C, strain YPT6, stronger effect = lower value 1.13 | locus YLR268W, strain sec22, stronger effect = lower value 1.02 | locus YLR320W, strain mms22, stronger effect = lower value 0.991 | locus YLR330W, strain CHS5, stronger effect = lower value 1.02 | locus YLR342W, strain FKS1 (second series), stronger effect = lower value 1.02 | locus YLR342W, strain FKS1, stronger effect = lower value 1.01 | locus YLR357W, strain rsc2, stronger effect = lower value 1.01 | locus YLR370C, strain arc18, stronger effect = lower value 1.02 | locus YLR371W, strain rom2, stronger effect = lower value 1.02 | locus YLR384C, strain iki3, stronger effect = lower value 1.01 | locus YLR418C, strain cdc73, stronger effect = lower value 1.04 | locus YML016C, strain PPZ1, stronger effect = lower value 1.02 | locus YML032C, strain rad52, stronger effect = lower value 1.02 | locus YML120C, strain ndi1, stronger effect = lower value 1.01 | locus YML124C, strain tub3, stronger effect = lower value 1.04 | locus YMR058W, strain fet3, stronger effect = lower value 1.01 | locus YMR078C, strain ctf18, stronger effect = lower value 1.06 | locus YMR125W, strain sto1, stronger effect = lower value 0.973 | locus YMR129W, stronger effect = lower value 1.01 | locus YMR205C, strain PFK2, stronger effect = lower value 0.966 | locus YMR223W, strain ubp8, stronger effect = lower value 1.02 | locus YMR231W, strain pep5, stronger effect = lower value 1.01 | locus YMR307W, strain GAS1, stronger effect = lower value 1.01 | locus YNL067W, strain RPL9B, stronger effect = lower value 1.04 | locus YNL071W, strain lat1, stronger effect = lower value 1 | locus YNL128W, strain TEP1, stronger effect = lower value 1.02 | locus YNL183C, strain NPR1, stronger effect = lower value 0.937 | locus YNL209W, strain ssb2, stronger effect = lower value 1.01 | locus YNL233W, strain BNI4, stronger effect = lower value 1.03 | locus YNL248C, strain rpa49, stronger effect = lower value 0.953 | locus YNL250W, strain rad50, stronger effect = lower value 1.04 | locus YNL271C, strain bni1, stronger effect = lower value 1.04 | locus YNL298W, strain CLA4, stronger effect = lower value 1.05 | locus YNL307C, strain MCK1, stronger effect = lower value 1.05 | locus YNL322C, strain KRE1 (second series), stronger effect = lower value 0.998 | locus YNR049C, strain mso1, stronger effect = lower value 1.01 | locus YNR052C, strain pop2, stronger effect = lower value 1.02 | locus YOL012C, strain htz1 1.37 | locus YOL147C, strain pex11, stronger effect = lower value 1.02 | locus YOR001W, strain rrp6, stronger effect = lower value 1 | locus YOR061W, strain CKA2, stronger effect = lower value 1.02 | locus YOR069W, strain VPS5, stronger effect = lower value 1.01 | locus YOR070C, strain gyp1, stronger effect = lower value 1.01 | locus YOR080W, strain dia2, stronger effect = lower value 0.998 | locus YOR083W, strain WHI5, stronger effect = lower value 0.968 | locus YOR106W, strain vam3, stronger effect = lower value 0.988 | locus YOR136W, strain idh2, stronger effect = lower value 1.04 | locus YOR144C, strain elg1, stronger effect = lower value 1.01 | locus YOR184W, strain ser1, stronger effect = lower value 1.02 | locus YOR231W, strain MKK1, stronger effect = lower value 0.966 | locus YOR265W, strain rbl2, stronger effect = lower value 0.999 | locus YOR270C, strain vph1, stronger effect = lower value 0.981 | locus YOR290C, strain snf2, stronger effect = lower value 1 | locus YOR316C, strain cot1, stronger effect = lower value 1.04 | locus YPL051W, strain arl3, stronger effect = lower value 0.988 | locus YPL055C, strain LGE1, stronger effect = lower value 1.05 | locus YPL078C, strain atp4, stronger effect = lower value 0.958 | locus YPL106C, strain sse1, stronger effect = lower value 1 | locus YPL240C, strain hsp82, stronger effect = lower value 1.01 | locus YPL241C, strain CIN2, stronger effect = lower value 1.02 | locus YPL256C, strain CLN2, stronger effect = lower value 0.986 | locus YPR119W, strain clb2, stronger effect = lower value 1.03 | locus YPR141C, strain kar3, stronger effect = lower value 1.03 | locus YPR163C, strain tif3, stronger effect = lower value 1.01 | locus YPR167C, strain met16, stronger effect = lower value 1.04 | strain wtn01, stronger effect = lower value 1.03
